# In PubChem BioAssay (EPA / NIEHS):
# Results filed as inconclusive are left out. A structure can be active in one record and inactive in another. The source made the active and inactive calls. Rule for the calls, unless noted: active = hit-call score of the fitted dose curve at least 0.9, where 1 is the maximum; inactive = score below 0.9.
# Legend:
# [1] = read-out: Interleukin-8 (IL8), CXCL8 (gene 3576); test: BSK_BE3C_IL8: BioMAP Diversity Plus: BE3C Assay for Interleukin-8 (IL8) Biomarker Activity (AID 2284280); conditions: primary human bronchial epithelial cells
# Procedure, shortened: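 Primary human bronchial epithelial cells (BE3C system) exposed 24 h; IL-8 measured by ELISA and fitted in positive direction versus DMSO. Overt cytotoxicity assessed by SRB total-protein staining in parallel cultures.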
# [2] = read-out: Epidermal growth factor receptor (EGFR), EGFR (gene 1956); test: BSK_BE3C_EGFR: BioMAP Diversity Plus: BE3C Assay for Epidermal growth factor receptor (EGFR) Biomarker Activity (AID 2284281); conditions: primary human bronchial epithelial cells
# Procedure, shortened: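 Human primary bronchial epithelial cells (BE3C system) dosed with chemicals; EGFR measured by ELISA at 24 h, fitted in the positive direction relative to DMSO. Cytotoxicity tracked in parallel cultures by SRB total-protein staining.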
# KRT18 (gene 3875) = test: BSK_BE3C_Keratin818: BioMAP Diversity Plus: BE3C Assay for Keratin 818 Biomarker Activity (AID 2284282); conditions: primary human bronchial epithelial cells
# Procedure, shortened: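 Chemicals are added to human lung bronchial epithelial primary cells (BE3C system) and incubated 24 h. Keratin 8/18 is then measured by ELISA, with parallel SRB total-protein staining gauging overt cytotoxicity.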
# [3] = read-out: Matrix Metallopeptidase 9 (MMP9), MMP9 (gene 4318); test: BSK_BE3C_MMP9: BioMAP Diversity Plus: BE3C Assay for Matrix Metallopeptidase 9 (MMP9) Biomarker Activity (AID 2284283); conditions: primary human bronchial epithelial cells
# Procedure, shortened: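 Human primary bronchial epithelial cells exposed 24 h to compound. MMP9 quantified by ELISA. SRB total-protein staining of parallel cultures assesses cytotoxicity. Positive-direction fit relative to DMSO.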
# [4] = read-out: Plasminogen activator inhibitor-1 (PAI1), SERPINE1 (gene 5054); test: BSK_CASM3C_PAI1: BioMAP Diversity Plus: CASM3C Assay for Plasminogen activator inhibitor-1 (PAI1) Biomarker Activity (AID 2284284); conditions: primary human coronary artery smooth muscle cells;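 note: PAI-1 protein level measured by ELISA 24 h after dosing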
# [5] = read-out: Monocyte Chemoattractant Protein-1 (MCP1), CCL2 (gene 6347); test: BSK_hDFCGF_MCP1: BioMAP Diversity Plus: hDFCGF Assay for Monocyte Chemoattractant Protein-1 (MCP1) Biomarker Activity (AID 2284285); conditions: primary human foreskin fibroblasts
# Procedure, shortened: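 Human foreskin fibroblasts (hDFCGF system) were exposed to compound and secreted MCP-1 was measured by ELISA after 24 hours. Activity was fitted relative to DMSO. Cytotoxicity was checked by SRB total-protein staining in parallel cultures.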
# [6] = read-out: Vascular cell adhesion molecule 1 (VCAM1), VCAM1 (gene 7412); test: BSK_IMphg_VCAM1: BioMAP Diversity Plus: IMphg Assay for Vascular cell adhesion molecule 1 (VCAM1) Biomarker Activity (AID 2284286); conditions: primary human endothelial cells with macrophages
# Procedure, shortened: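 Human venular endothelial cells co-cultured with macrophages; VCAM-1 quantified by ELISA 24 h after dosing, fitted in the positive direction against DMSO. Cytotoxicity was checked in parallel cultures by SRB total-protein staining (0.1% SRB after 10% TCA fixation, 560 nm).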
# [7] = read-out: Intercellular Adhesion Molecule 1 (ICAM1), ICAM1 (gene 3383); test: BSK_hDFCGF_ICAM1: BioMAP Diversity Plus: hDFCGF Assay for Intercellular Adhesion Molecule 1 (ICAM1) Biomarker Activity (AID 2284287); conditions: primary human foreskin fibroblasts
# Procedure, shortened: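 Primary human foreskin fibroblasts (hDFCGF system) dosed with chemical; ICAM-1 quantified by ELISA at 24 h relative to DMSO. Parallel SRB total-protein staining to assess overt cytotoxicity.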
# CD40, CD40 (gene 958) = test: BSK_IMphg_CD40: BioMAP Diversity Plus: IMphg Assay for CD40 Biomarker Activity (AID 2284288); conditions: primary human endothelial cells with macrophages
# Procedure, shortened: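 Venular endothelial cells co-cultured with macrophages (human primary), CD40 measured by ELISA 24 h after dosing. Positive-direction fit vs DMSO baseline; cytotoxicity tracked by SRB total-protein staining in parallel cultures.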
# [8] = read-out: TIMP metallopeptidase inhibitor 2 (TIMP2), TIMP2 (gene 7077); test: BSK_hDFCGF_TIMP2: BioMAP Diversity Plus: hDFCGF Assay for TIMP metallopeptidase inhibitor 2 (TIMP2) Biomarker Activity (AID 2284289); conditions: primary human foreskin fibroblasts
# Procedure, shortened: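 Primary human foreskin fibroblasts in the hDFCGF system, dosed for 24 h; TIMP-2 level measured by ELISA, fitted in the positive direction against DMSO; cytotoxicity checked in parallel by sulforhodamine B total protein staining.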
# [9] = read-out: Interleukin-1 alpha (IL1a), IL1A (gene 3552); test: BSK_IMphg_IL1a: BioMAP Diversity Plus: IMphg Assay for Interleukin-1 alpha (IL1a) Biomarker Activity (AID 2284290); conditions: primary human endothelial cells with macrophages
# Procedure, shortened: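 Human venular endothelial cells co-cultured with macrophages, IMphg system. IL-1α is measured by ELISA 24 h after dosing and fitted in the positive direction against DMSO. Cytotoxicity is assessed by SRB staining of parallel cultures.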
# [10] = read-out: E-selectin (Homo sapiens) (UniProt P16581); test: BSK_IMphg_ESelectin: BioMAP Diversity Plus: IMphg Assay for Eselectin Biomarker Activity (AID 2284291); conditions: primary human endothelial cells with macrophages
# Procedure, shortened: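 Human venular endothelial cell–macrophage co-culture, E-selectin measured by ELISA 24 h after chemical dosing. Signal fitted in the positive direction against DMSO as negative control and baseline.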
# [11] = BSK_IMphg_SRB: Viability Assessment in the BioMAP Diversity Plus: IMphg Assay (AID 2284292); conditions: primary human endothelial cells with macrophages;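 note: measured one day after compound addition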
# Procedure, shortened: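 Human venular endothelial cells with macrophages, 24 h after chemical dosing; total protein by 0.1% SRB staining after 10% TCA fixation, read at 560 nm. Positive-direction fitting versus DMSO baseline.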
# [12] = read-out: Macrophage colony-stimulating factor (MCSF), CSF1 (gene 1435); test: BSK_IMphg_MCSF: BioMAP Diversity Plus: IMphg Assay for Macrophage colony-stimulating factor (MCSF) Biomarker Activity (AID 2284293); conditions: primary human endothelial cells with macrophages
# Procedure, shortened: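 Co-culture of human venular endothelial cells and macrophages, 24 hours of chemical exposure. M-CSF quantified by ELISA, with parallel SRB total-protein staining for cytotoxicity; activity fitted relative to DMSO.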
# [13] = read-out: Interleukin-10 (IL10), IL10 (gene 3586); test: BSK_IMphg_IL10: BioMAP Diversity Plus: IMphg Assay for Interleukin-10 (IL10) Biomarker Activity (AID 2284294); conditions: primary human endothelial cells with macrophages
# Procedure, shortened: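 Human venular endothelial cells cocultured with macrophages, dosed 24 h; IL-10 measured by ELISA, activity relative to DMSO. Cytotoxicity assessed in parallel cultures by sulforhodamine B total-protein staining.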
# [14] = BSK_IMphg_SRB.Mphg: Macrophage Viability Assessment in the BioMAP Diversity Plus: IMphg Assay (AID 2284295); conditions: primary human endothelial cells with macrophages
# Procedure, shortened: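 Venular endothelial cells co-cultured with macrophages, read 24 h after dosing. Total protein measured by 0.1% SRB staining after 10% TCA fixation, absorbance at 560 nm. Fitted in positive direction against DMSO baseline.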
# [15] = read-out: Thrombomodulin, THBD (gene 7056); test: BSK_LPS_Thrombomodulin: BioMAP Diversity Plus: LPS Assay for Thrombomodulin Biomarker Activity (AID 2284296); conditions: primary human HUVEC with PBMC
# Procedure, shortened: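 Human umbilical vein endothelial cells co-cultured with PBMC and stimulated with LPS; cell-surface thrombomodulin measured by ELISA 24 hours after compound. Gain or loss versus DMSO; cytotoxicity checked by SRB staining in parallel cultures.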
# CD69, CD69 (gene 969) = test: BSK_LPS_CD69: BioMAP Diversity Plus: LPS Assay for CD69 Biomarker Activity (AID 2284303); conditions: primary human HUVEC with PBMC
# Procedure, shortened: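 Human umbilical vein endothelial cells co-cultured with PBMC under LPS stimulation, chemical exposure 24 h; cell-surface CD69 measured by ELISA and fitted in the positive direction versus DMSO.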
# IYD (gene 389434) = test: CCTE_GLTED_hIYD: CCTE's human Iodotyrosine Deiodinase (xIYD) Inhibition Assay, Great Lakes Toxicology and Ecology Division (GLTED) Lab (AID 2284317; active = hit-call score of the fitted dose curve at least 0.9, where 1 is the maximum;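 note: cell-free human IYD enzyme made in baculovirus insect cells; iodide freed from monoiodotyrosine measured by cerium arsenite color change at 420 nm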)
# Procedure, shortened: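 Absorbance change at 420 nm from the iodide-catalysed cerium-arsenic reaction reports free iodide released by human IYD from monoiodotyrosine. Enzyme, substrate and chemical are incubated 3 h; loss of signal is fitted relative to DMSO baseline.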
# [16] = CCTE_Mundy_HCI_iCellGluta_NOG_NeuriteLength: CCTE's Neurite Outgrowth Assay in iCellGluta cells for Neurite Length, Mundy Lab (AID 2284318; active = hit-call score of the fitted dose curve at least 0.9, where 1 is the maximum)
# Procedure, shortened: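 Automated high-content imaging of betaIII-tubulin (Alexa Fluor-488) and Hoechst-stained cells gave neurite length, normalized to the DMSO baseline.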
# Chain of E-selectin (Homo sapiens) (P16581 whole entry, looked up): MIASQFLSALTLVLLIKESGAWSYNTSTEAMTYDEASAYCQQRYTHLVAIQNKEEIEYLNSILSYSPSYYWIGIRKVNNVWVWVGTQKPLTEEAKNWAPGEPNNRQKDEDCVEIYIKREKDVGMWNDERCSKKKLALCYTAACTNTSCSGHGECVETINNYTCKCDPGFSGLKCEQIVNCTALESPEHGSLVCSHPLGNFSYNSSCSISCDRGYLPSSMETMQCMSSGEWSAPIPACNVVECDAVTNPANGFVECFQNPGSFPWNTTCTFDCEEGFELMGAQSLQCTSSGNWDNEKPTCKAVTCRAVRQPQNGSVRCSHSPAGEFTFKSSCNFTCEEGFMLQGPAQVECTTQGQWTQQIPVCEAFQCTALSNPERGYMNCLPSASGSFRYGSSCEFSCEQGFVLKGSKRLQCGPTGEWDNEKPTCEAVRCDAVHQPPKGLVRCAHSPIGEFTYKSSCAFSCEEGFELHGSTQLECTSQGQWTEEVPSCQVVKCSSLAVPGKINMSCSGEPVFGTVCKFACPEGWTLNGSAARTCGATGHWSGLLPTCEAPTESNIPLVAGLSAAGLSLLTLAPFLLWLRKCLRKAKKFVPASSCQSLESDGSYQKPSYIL
compound,measurement,setting,value
OCC(F)(F)C(F)(F)C(F)(F)CO,outcome,[1],inactive
same,outcome,[2],inactive
same,outcome,KRT18 (gene 3875),inactive
same,outcome,[3],inactive
same,outcome,[4],inactive
same,outcome,[5],inactive
same,outcome,[6],inactive
same,outcome,[7],inactive
same,outcome,"CD40, CD40 (gene 958)",inactive
same,outcome,[8],inactive
same,outcome,[9],inactive
same,outcome,[10],inactive
same,outcome,[11],inactive
same,outcome,[12],inactive
same,outcome,[13],inactive
same,outcome,[14],inactive
same,outcome,[15],inactive
same,outcome,"CD69, CD69 (gene 969)",inactive
C=C(C)C(=O)OCC(F)(F)C(F)(F)C(F)(F)C(F)F,outcome,[1],inactive
same,outcome,[2],inactive
same,outcome,KRT18 (gene 3875),inactive
same,outcome,[3],inactive
same,outcome,[4],inactive
same,outcome,[5],inactive
same,outcome,[6],inactive
same,outcome,[7],inactive
same,outcome,"CD40, CD40 (gene 958)",inactive
same,outcome,[8],inactive
same,outcome,[9],inactive
same,outcome,[10],inactive
same,outcome,[12],inactive
same,outcome,[13],inactive
same,outcome,[14],inactive
same,outcome,[15],inactive
same,outcome,"CD69, CD69 (gene 969)",inactive
O=S(=O)(O)CCC(F)(F)C(F)(F)C(F)(F)C(F)(F)C(F)(F)C(F)(F)C(F)(F)C(F)(F)F,AC50,[1],20.4 µM (active)
same,outcome,[1],inactive
same,outcome,[2],inactive
same,outcome,KRT18 (gene 3875),inactive
same,outcome,[3],inactive
same,outcome,[4],inactive
same,outcome,[5],inactive
same,AC50,[7],22.4 µM (active)
same,outcome,[7],inactive
same,AC50,"CD40, CD40 (gene 958)",20.9 µM (active)
same,outcome,"CD40, CD40 (gene 958)",inactive
same,outcome,[8],inactive
same,outcome,[9],inactive
same,AC50,[10],21.3 µM (active)
same,outcome,[10],inactive
same,outcome,[12],inactive
same,AC50,[13],30 µM (active)
same,outcome,[14],inactive
same,AC50,[15],8.71 µM (active)
same,outcome,[15],inactive
CCCCCCCCCCCCCC[P+](CCCC)(CCCC)CCCC,AC50,IYD (gene 389434),97.6 µM (active)
O=C(O)C(F)(F)C(F)(F)C(F)(F)OC(F)(F)F,outcome,[1],inactive
same,outcome,[2],inactive
same,outcome,KRT18 (gene 3875),inactive
same,outcome,[3],inactive
same,outcome,[4],inactive
same,outcome,[5],inactive
same,outcome,[7],inactive
same,outcome,"CD40, CD40 (gene 958)",inactive
same,outcome,[8],inactive
same,outcome,[9],inactive
same,outcome,[10],inactive
same,outcome,[12],inactive
same,outcome,[13],inactive
same,outcome,[14],inactive
same,outcome,[15],inactive
same,outcome,[16],inactive
CCCCCCCC/C=C\CCCCCCCC(=O)N(C)CC(=O)O,AC50,IYD (gene 389434),58.2 µM (active)
NC(=O)C(F)(F)C(F)(F)C(F)(F)C(F)F,outcome,[1],inactive
same,outcome,[2],inactive
same,outcome,KRT18 (gene 3875),inactive
same,outcome,[3],inactive
same,outcome,[4],inactive
same,outcome,[5],inactive
same,outcome,[7],inactive
same,outcome,"CD40, CD40 (gene 958)",inactive
same,outcome,[8],inactive
same,outcome,[9],inactive
same,outcome,[10],inactive
same,outcome,[12],inactive
same,outcome,[13],inactive
same,outcome,[14],inactive
same,outcome,[15],inactive
